From PubChem
hDAT+cocaine: changed hDAT dopamine uptake under cocaine IC80, either direction, primary screen, cocaine antagonist project, cell-based, LLC-PK1 hDAT, [14C]-dopamine uptake, MLSMR; Sodium-dependent dopamine transporter (Homo sapiens), Q01959; LLC-PK1 hDAT cells, [14C]-dopamine uptake with cocaine IC80; actives deviate in either direction; B-score at 10 µM; 110,000 tested, 1.3% active;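 active = Z score or B-score, a plate-position-corrected score, falls beyond the plate's 99.7% confidence bounds, in either direction; inactive = both scores lie inside the 99.7% bounds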;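 note: scored against the spread of the other compound wells on the same plate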
Target sequence (Q01959 whole entry, looked up): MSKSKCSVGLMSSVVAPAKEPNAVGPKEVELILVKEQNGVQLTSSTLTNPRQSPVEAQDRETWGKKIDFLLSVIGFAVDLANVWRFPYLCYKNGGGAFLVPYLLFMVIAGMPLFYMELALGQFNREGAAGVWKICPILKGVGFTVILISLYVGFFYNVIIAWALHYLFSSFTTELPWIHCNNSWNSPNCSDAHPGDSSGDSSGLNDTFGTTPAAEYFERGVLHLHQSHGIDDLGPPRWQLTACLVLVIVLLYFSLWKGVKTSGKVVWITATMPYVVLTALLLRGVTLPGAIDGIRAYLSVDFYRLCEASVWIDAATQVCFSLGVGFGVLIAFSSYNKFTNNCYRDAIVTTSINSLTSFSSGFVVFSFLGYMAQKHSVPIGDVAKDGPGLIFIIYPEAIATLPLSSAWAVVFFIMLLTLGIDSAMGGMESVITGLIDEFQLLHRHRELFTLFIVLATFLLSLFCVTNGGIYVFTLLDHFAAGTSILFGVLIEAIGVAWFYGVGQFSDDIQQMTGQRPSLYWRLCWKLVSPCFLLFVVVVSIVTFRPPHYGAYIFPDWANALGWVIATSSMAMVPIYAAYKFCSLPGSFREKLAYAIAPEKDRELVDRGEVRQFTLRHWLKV
EphB4 antag: EphB4-ephrin-B2 interaction antagonists, primary screen, biochemical, TNYL-RAW peptide probe, fluorescence polarization; inhibition, % at 7 µM; AID 720, 2007; Ephrin type-B receptor 4 (Homo sapiens), P54760; EphB4 LBD / TNYL-RAW-Alexa532 peptide; 97,000 tested, 0.15% active;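 active = inhibition above the screen-wide mean inhibition plus 3 SD, cut at about 15% in these data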;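 note: 0% = DMSO wells and 100% = excess unlabeled TNYL-RAW peptide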
D1 mod: D1 CRE-luciferase signal change, two-sided – cell-based, HEK293 D1, dopamine EC30, D1 allosteric modulator project, primary screen | B-score at 10 µM | dopamine EC30 potentiation; actives deviate in either direction | D(1A) dopamine receptor (Homo sapiens), P21728 | 58,000 tested, 5.9% active | AID 641, 2007;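 active = luminescence count or its row- and column-corrected plate score outside the 99.7% band of the plate's sample wells, on either side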
Starred values were filed as active, the others as inactive; . = no result shown. Shown is part of a subset that was picked to be rich in hits.

SMILES | hDAT+cocaine | EphB4 antag | D1 mod
[2H]c1c([2H])c([2H])c(-c2nc(N3CCCCCC3)sc2C(=O)c2ccccc2)c([2H])c1[2H] | -0.73 | -2 | .
O=C1CC(N2CCN(Cc3ccc4c(c3)OCO4)CC2)C(=O)N1Cc1ccc(N2CCCC2=O)cc1 (centres undefined) | 0.061 | -1 | .
CCOC(=O)C(C(=O)NCc1cccc(OC)c1)c1ncc(C(F)(F)F)cc1Cl (centres undefined) | 0.65 | -13 | .
CCCOc1ccc2oc(=O)c3c(c2c1)CCCN3C(=O)CN(C)Cc1ccccc1 | 1.1 | 6 | -0.0071
CC1CCCN(c2nc3nonc3nc2N2CCCC(C)C2)C1 (centres undefined) | -0.7 | -2 | .
Cc1ccc(-c2nc3sc4c(N)ncnc4c3c3c2CCCC3)cc1 | -4.9* | -5 | .
O=C(NCc1nc2ccccc2[nH]1)C1=C[C@H](c2ccc(C(F)(F)F)cc2)C[C@H](OCCCCO)O1 | 0.97 | . | .
CC1CCN(c2ncnc3c2cnn3-c2ccccc2)CC1 | -1.1 | 4 | -3*
COc1cc(CC2COC(c3ccc(O)c(OC)c3)C2COC(C)=O)ccc1O (centres undefined) | 0.032 | . | .
O=C1CCCC2=C1C(c1ccco1)Nc1ccc(C(=O)c3ccccc3)cc1N2 (centres undefined) | 3.7* | 2 | 0.49
COc1cc(C2Nn3c(nnc3-c3ccccc3OC)S2)ccc1O (centres undefined) | 0.15 | 1 | .
CCCSc1nc(C)cc(C)c1C(N)=O | -0.22 | 5 | .
CCn1c(-c2ccc3ncccc3c2)n[nH]c1=S | 3.1* | -2 | .
CCOC(=O)C1CCN(C(=O)C2CCN(c3nc4ccc(OC)cc4s3)CC2)CC1 | -8.2* | -3 | .
CCn1cc(C(=O)Nc2ccc(NC(=O)c3ccco3)cc2)c(=O)c2ccc(C)nc21 | . | . | 1.5
CCCCC1=CC2=CC(=O)C(C)(OC(=O)CC)C(=O)C2=CN1c1ccccc1 (centres undefined) | -2.9* | . | .
CCC(Sc1nc2n[nH]c(C)c2c(=N)n1-c1ccc(C)c(Cl)c1)C(=O)N1CCOCC1 (centres undefined) | 0.74 | . | 0.73
CC1(c2nnc(-c3cccc(Cl)c3)o2)CC(c2cccc(Cl)c2)=NO1 (centres undefined) | 0.05 | . | .
c1ccc2nc3ccccc3nc2c1 | -1.1 | . | .
CCC(CC)C(=O)Nc1cc(NC(=O)C(CC)CC)cc(C(=O)O)c1 | -0.32 | 6 | -0.13
CCN(CC)C(=O)CN1C(=O)COCC1=O | 0.24 | 3 | .
Cc1ccc(NC(=O)c2ccccc2F)nc1 | 0.016 | -8 | -3*
COCCCNC(=O)c1cccs1 | 2.7* | -1 | .
O=C(Nc1ccc(Cl)cc1)NC1CCCC1Cc1ccco1 (centres undefined) | -5.7* | -3 | -1.6
Clc1ccc(-c2ccc(-c3nn4c(-c5ccco5)nnc4s3)o2)cc1 | 0.47 | -1 | 0.027
SMILES | hDAT+cocaine | EphB4 antag | D1 mod
CC(C)(C)C1=Nn2c(nnc2-c2n[nH]c3c2CCC3)SC1 | 0.041 | 3 | 0.81
CCOc1cc(Br)ccc1S(=O)(=O)NCc1ccccc1 | . | 1 | .
CCOC(=O)N1CCC(N2Cc3cccc(C(=O)NCc4ccc5c(c4)OCO5)c3C2=O)CC1 | . | . | 1.4
NC1=NC[C@H](Cc2ccccc2)N1CCCCC1CCCCC1 | -3* | . | .
Cc1c(OCc2ccc(C(=O)O)o2)ccc2c3c(c(=O)oc12)CCC3 | 0.65 | -1 | -0.83
O/N=C\c1cccn1-c1ccc(Br)cc1 | -0.2 | -9 | .
Cc1ccccc1NC(=O)NCCCN1CCN(c2ccccc2)CC1 | -0.52 | 6 | .
CCCc1ccc(Oc2cn[nH]c2-c2ccc(O)cc2O)cc1 | -0.038 | -1 | -4.9*
CCc1ccc2[nH]c(=O)c(CN(CCCN3CCOCC3)C(=O)Nc3cccc(Cl)c3)cc2c1 | 3.3* | -2 | 0.4
CC1=C(C(=O)OCc2ccccc2)C(c2ccc(-c3ccccc3)cc2)NC(=O)N1CCCC(=O)O (centres undefined) | 0.13 | . | .
CC1=C(C(=O)OCc2ccccc2)C(c2ccccc2OS(=O)(=O)c2ccc(C)cc2)NC(=O)N1CCCC(=O)O (centres undefined) | 2.5* | . | .
Cc1cc(C)n(-c2nc3c(c(=O)n(C)c(=O)n3C)n2CC(O)COc2ccccc2C)n1 (centres undefined) | . | 2 | .
O=C(Cn1nc(-c2ccccc2)nc1-c1ccccc1)OC1CCCCC1 | 1.1 | -9 | .
COc1ccccc1N1CCN(Cc2cc(Br)c(O)c3ncccc23)CC1 | 0.35 | 10 | -1.5
Fc1ccc(/C=C2\CCCC3=C2Nc2ncnn2C3c2ccc(F)cc2)cc1 (centres undefined) | 0.4 | -6 | .
CCCc1cc(C(=O)NNC(=S)NC(C)c2ccccc2)cs1 (centres undefined) | 0.023 | 5 | .
CN1CCN(C(=O)C2=C[C@@H](c3ccccc3)C[C@@H](OCCCCO)O2)CC1 | -0.17 | . | .
CCOc1cc2c(C#N)c(N(CC)CC)nc(N)c2c(N)n1 | -0.45 | . | .
c1ccc(OCCSc2nnc3sc4ccccc4n23)cc1 | 0.028 | -5 | -6*
Fc1ccc(C(c2nnnn2Cc2cccs2)N2CCN(c3ccccc3)CC2)cc1 (centres undefined) | 2.2* | -6 | .
Cc1ccc(-c2csc(NC(=O)CSc3nc(C)cc(=O)[nH]3)n2)cc1 | 2.3* | -5 | .
COc1ccc(-c2csc(NC(=O)C3COc4ccccc4O3)n2)cc1OC (centres undefined) | -0.42 | . | .
O=C(COc1ncnc2c(Cl)cc(Cl)cc12)NCCC1=CCCCC1 | 0.09 | 4 | .
COCCCNC(=O)CCCn1c(=O)c2ccccc2n(CC(=O)Nc2c(C)cc(C)cc2C)c1=O | . | . | -7*
CCCCN(CC)Cc1ccc(CNC(=O)Nc2ccc(F)cc2)o1 | -5.5* | -7 | .
SMILES | hDAT+cocaine | EphB4 antag | D1 mod
CCc1ccccc1OCCCCN1CCCC1 | -1.2 | 0 | -3.1*
Nc1nc2ccc([N+](=O)[O-])c(N)c2s1 | -0.041 | 9 | .
CCOc1ccc(C(C)=O)cc1CC(C(N)=O)C(N)=O | . | -3 | .
O=C(O)C1CCCCC1C(=O)Nc1ccc(F)cc1F (centres undefined) | 0.17 | -3 | .
Cc1cc(N)n2ncc(-c3ccccc3)c2n1 | 0.52 | 2 | 1.5
O=C1NCCCC2c3c(cc(Br)c(O)c3Br)OC12N1CCOCC1 (centres undefined) | 1.4 | -4 | 0.062
COc1ccc(NC(=O)C(C/C=C(/C)Cl)C(C)=O)cc1 (centres undefined) | 0.64 | -4 | .
Cc1cccc(N2C(=O)CC(Sc3nc(C)cc(C)n3)C2=O)c1 (centres undefined) | 0.69 | 0 | .
O=S1(=O)Nc2c(ccc3cccnc23)-c2ccccc21 | -0.3 | . | -3.6*
O=C(COc1ccc(S(=O)(=O)NC2CCCCC2)cc1)N1CCN(c2cccc(Cl)c2)CC1 | 0.23 | 2 | .
CCC(=O)n1nc(-c2ccccc2)nc1NCc1ccccc1 | -0.24 | -2 | 0.58
O=C(NOC(=O)c1ccccc1Cl)c1cccs1 | 0.52 | 0 | .
CC(=O)N1CCc2cc(C(=O)CN3CCN(c4cccc(Cl)c4)CC3)ccc21 | 1.3 | -3 | -3.5*
COc1ccc(/C=N/N=C2/NC(=O)C(c3ccccc3)(c3ccccc3)S2)cc1 | -0.018 | 5 | .
COc1ccccc1N1CCN(CC(O)COc2cccc3ccccc23)CC1 (centres undefined) | 1.2 | . | -1.7
